Among the data in the antibiotic and cytotoxicity screens of Wong et al. (2023) are cytotoxicity call values, retold here.

The whole screen tested about 39,000 compounds, of which about 3,300 (8.5%) were called active. Many of the other results were omitted from the sample, so actives are more common in it than they were.

This assay concerns HepG2. Put plainly: cytotoxicity call (relative viability < 0.9). Conditions: 10 µM.
Regarding `Cc1ccc(S(=O)(=O)Nc2cccc3c2O[C@H](CN(C)Cc2ccc(Cl)c(Cl)c2)[C@H](C)CN([C@H](C)CO)C3=O)cc1`, the cytotoxicity call is “inactive”.

In the case of `COc1ccccc1CNC(=O)C[C@H]1C[C@H]2c3cc(NC(=O)Cc4ccncc4)ccc3O[C@H]2[C@H](CO)O1`, the cytotoxicity call is “inactive”.

Consider `NNC(=O)[C@H]1CCCNC1=O`, for which the cytotoxicity call is “active”.

Turning to `c1coc(CNC[C@H]2Cn3nncc3CO2)c1`, the cytotoxicity call is “inactive”.

As to `C[C@@H]1CCCCO[C@@H](CN(C)CC2CC2)[C@@H](C)CN([C@H](C)CO)C(=O)c2cc(NS(C)(=O)=O)ccc2O1`, the cytotoxicity call is “inactive”.

For the molecule `COc1ccc(S(=O)(=O)N(C)C[C@@H]2Oc3c(NC(=O)Nc4cccc5ccccc45)cccc3C(=O)N([C@@H](C)CO)C[C@H]2C)c(OC)c1`, the cytotoxicity call is “active”.

`NNC(=O)c1ccc2c(=O)[nH][nH]c(=O)c2c1`: the cytotoxicity call is “inactive”.

As to `C[C@@H]1CCCCO[C@@H](CN(C)CC2CCCCC2)[C@@H](C)CN([C@H](C)CO)C(=O)c2cc(NC(=O)Nc3ccc(F)cc3)ccc2O1`, the cytotoxicity call is “inactive”.

On to `COc1ccc(S(=O)(=O)N(C)C[C@H]2OCCCC[C@@H](C)Oc3ccc(NC(=O)NC4CCCCC4)cc3C(=O)N([C@@H](C)CO)C[C@@H]2C)cc1`, for which the cytotoxicity call was “active”.

With `CN(C)CCC=C1c2ccccc2COc2ccc(CC(=O)O)cc21.Cl`, the cytotoxicity call is “inactive”.

For `O=C1CN(S(=O)(=O)Cc2ccccc2)C[C@@H]2[C@@H](c3ccc(C#Cc4cccc(F)c4)cc3)[C@H](CO)N12`, the cytotoxicity call was “inactive”.

Consider `CC(=O)Oc1ccccc1C(=O)Nc1ccccc1`, for which the cytotoxicity call is “inactive”.

Take `COCCOC(=O)N1C(=O)[C@@]2(c3ccccc31)[C@H](C(=O)N1CCc3cc(OC)c(OC)cc3C1)[C@H]1C(=O)O[C@H](c3ccccc3)[C@H](c3ccccc3)N1[C@@H]2c1ccc(O)cc1`: the cytotoxicity call is “inactive”.

Take `C[C@H]1CN([C@@H](C)CO)S(=O)(=O)c2ccc(C#Cc3ccncc3)cc2O[C@H]1CN(C)S(=O)(=O)c1ccc(F)cc1`: the cytotoxicity call was “active”.

As for `NC[C@@H](O)c1ccsc1`, the cytotoxicity call was “inactive”.

As for `C[C@@H]1CN([C@H](C)CO)C(=O)Cc2cc(NC(=O)C3CC3)ccc2O[C@@H]1CN(C)S(=O)(=O)c1cn(C)cn1`, the cytotoxicity call was “inactive”.

Consider `C[C@@H]1CN([C@H](C)CO)C(=O)c2cc(C3=CCCC3)cnc2O[C@H]1CN(C)S(=O)(=O)c1cn(C)cn1`, for which the cytotoxicity call is “inactive”.

Consider `C/C=C/c1cnc2c(c1)C(=O)N([C@H](C)CO)C[C@@H](C)[C@@H](CN(C)S(=O)(=O)c1ccc(OC)cc1)O2`, for which the cytotoxicity call was “inactive”.

In the case of `CCOC(=O)CCCCCC(=O)Nc1ccc2c(c1)C(=O)N([C@H](C)CO)C[C@@H](C)[C@@H](CN(C)S(=O)(=O)c1ccc(C)cc1)OCCCC[C@H](C)O2`, the cytotoxicity call is “inactive”.

Take `COc1ccc(S(=O)(=O)N(C)C[C@@H]2Oc3c(NS(=O)(=O)c4cn(C)cn4)cccc3C(=O)N([C@H](C)CO)C[C@H]2C)cc1`: the cytotoxicity call is “inactive”.

On to `O[C@@H]1[C@@H](O)[C@H](OC/C=C/c2ccccc2)O[C@H](CO[C@@H]2OC[C@@H](O)[C@@H](O)[C@@H]2O)[C@H]1O`, for which the cytotoxicity call is “inactive”.

In the case of `C[C@@H]1CN([C@H](C)CO)C(=O)c2cc(NC(=O)C3CCCCC3)ccc2O[C@@H](C)CCCCO[C@@H]1CN(C)Cc1ccc(Cl)c(Cl)c1`, the cytotoxicity call was “inactive”.

`C[C@H](CO)N1C[C@H](C)[C@H](CN(C)CC2CCCCC2)Oc2c(NC(=O)CCCCCC(=O)Nc3ccccc3N)cccc2C1=O`: the cytotoxicity call was “inactive”.

On to `COCC#Cc1ccc2c(c1)O[C@H](CN(C)S(=O)(=O)c1ccc(OC)cc1)[C@@H](C)CN([C@H](C)CO)S2(=O)=O`, for which the cytotoxicity call was “inactive”.

With `COc1ccc(NC(=O)Nc2ccc3c(c2)C(=O)N([C@@H](C)CO)C[C@@H](C)[C@@H](CN(C)Cc2ccccc2)OCCCC[C@@H](C)O3)cc1`, the cytotoxicity call was “active”.

Turning to `C[C@@H]1CN([C@H](C)CO)C(=O)Cc2cc(NC(=O)NC3CCCCC3)ccc2O[C@@H]1CN(C)S(C)(=O)=O`, the cytotoxicity call was “active”.

With `C[C@H](CO)N1C[C@H](C)[C@H](CN(C)S(=O)(=O)c2ccc3c(c2)OCCCO3)OCc2cnnn2CCCC1=O`, the cytotoxicity call is “inactive”.

Consider `COC(=O)Cc1c(C)[nH]c2ncnn2c1=O`, for which the cytotoxicity call is “inactive”.

With `C[C@@H]1CN([C@H](C)CO)C(=O)c2ccccc2-c2ccccc2CO[C@H]1CN(C)C(=O)Nc1ccc(-c2ccccc2)cc1`, the cytotoxicity call was “active”.

With `C[C@H]1CN([C@@H](C)CO)C(=O)c2cccc(NC(=O)c3ccncc3)c2O[C@H]1CN(C)S(=O)(=O)c1cccs1`, the cytotoxicity call was “inactive”.

With `C[C@H](CO)N1C[C@H](C)[C@@H](CN(C)CC2CCCCC2)OCc2ccccc2-c2c(n(C)c3ccccc23)C1=O`, the cytotoxicity call was “inactive”.

As for `C[C@H]1CN([C@@H](C)CO)C(=O)c2cc(C#CC3(O)CCCC3)cnc2O[C@@H]1CN(C)S(=O)(=O)c1ccc(F)cc1`, the cytotoxicity call is “inactive”.

Turning to `C[C@@H]1CN([C@H](C)CO)C(=O)c2cc(NC(=O)Nc3cccc4ccccc34)ccc2O[C@H]1CN(C)Cc1ccc(C(F)(F)F)cc1`, the cytotoxicity call was “inactive”.

Consider `C[C@H]1CCCCO[C@@H](CN(C)CC2CCCCC2)[C@@H](C)CN([C@@H](C)CO)C(=O)c2cc(NC(=O)Nc3ccccc3)ccc2O1`, for which the cytotoxicity call was “active”.

As to `CO[C@@H]1CN(C)C(=O)c2ccc(NS(=O)(=O)c3ccccc3C)cc2OC[C@H](C)N(S(C)(=O)=O)C[C@H]1C`, the cytotoxicity call was “inactive”.

In the case of `C[C@@H]1CCCCO[C@H](CN(C)Cc2ccc(Cl)c(Cl)c2)[C@@H](C)CN([C@@H](C)CO)C(=O)c2cc(NC(=O)C3CCCCC3)ccc2O1`, the cytotoxicity call was “active”.

For the molecule `COc1ccc(NC(=O)Nc2ccc3c(c2)CC(=O)N([C@H](C)CO)C[C@H](C)[C@H](CN(C)C(=O)Nc2ccc(C(F)(F)F)cc2)O3)cc1`, the cytotoxicity call was “inactive”.

In the case of `C[C@H]1CN([C@@H](C)CO)S(=O)(=O)c2ccc(C#Cc3ccc(F)cc3)cc2O[C@H]1CN(C)S(=O)(=O)c1cn(C)cn1`, the cytotoxicity call was “inactive”.

Take `C[C@@H]1CN([C@H](C)CO)S(=O)(=O)c2ccc(C3=CCCCC3)cc2O[C@H]1CN(C)S(=O)(=O)c1cn(C)cn1`: the cytotoxicity call is “inactive”.

Turning to `Cc1ccc(S(=O)(=O)N(C)C[C@@H]2Oc3cc(C#Cc4ccccc4)ccc3S(=O)(=O)N([C@@H](C)CO)C[C@H]2C)cc1`, the cytotoxicity call is “inactive”.

Consider `COc1ccc([Si](C)(C)[C@@H]2[C@@H](CCO)O[C@]3(C(=O)N(Cc4cccc(N5CCCCC5=O)c4)c4ccccc43)[C@H]2C)cc1`, for which the cytotoxicity call was “inactive”.

Take `Cn1c(CNc2ccccc2)cc(=O)n(C)c1=O`: the cytotoxicity call was “inactive”.

Take `C[C@@H]1CN([C@H](C)CO)C(=O)c2cc(NC(=O)Nc3cccc4ccccc34)ccc2O[C@@H](C)CCCCO[C@@H]1CN(C)CC1CCCCC1`: the cytotoxicity call was “active”.

As for `C[C@@H]1CCCCO[C@@H](CN(C)Cc2ccc(C(F)(F)F)cc2)[C@H](C)CN([C@H](C)CO)C(=O)c2cc(NS(=O)(=O)c3cn(C)cn3)ccc2O1`, the cytotoxicity call was “inactive”.

Regarding `CCc1nc2ccc(C(=O)NC3CCN(Cc4ccccc4)CC3)cn2c1N(C)CCN1CCOCC1`, the cytotoxicity call is “inactive”.

Regarding `C[C@@H]1CN([C@@H](C)CO)S(=O)(=O)c2ccc(C#Cc3ccncc3)cc2O[C@@H]1CN(C)C(=O)C1CCOCC1`, the cytotoxicity call was “active”.

Take `O/N=C/c1c(Cl)cccc1Cl`: the cytotoxicity call is “inactive”.

For `CN1CCN(C(=O)[C@H]2[C@H](CO)[C@H]3Cn4c(cccc4=O)[C@@H]2N3S(=O)(=O)c2ccccc2F)CC1`, the cytotoxicity call was “inactive”.

Regarding `C[C@@H]1CN([C@@H](C)CO)C(=O)c2cc(N(C)C)ccc2O[C@H]1CN(C)S(=O)(=O)c1ccc(Cl)cc1`, the cytotoxicity call was “inactive”.

Take `C[C@H]1CN([C@@H](C)CO)C(=O)c2cccc(NC(=O)c3nc4ccccc4s3)c2O[C@H]1CN(C)C(=O)Nc1ccc(C(F)(F)F)cc1`: the cytotoxicity call was “active”.

Turning to `C[C@@H]1CN([C@H](C)CO)S(=O)(=O)c2ccc(C#Cc3ccc(F)cc3)cc2O[C@@H]1CN(C)C(=O)CN(C)C`, the cytotoxicity call was “inactive”.

For `C[C@H]1CN([C@@H](C)CO)C(=O)Cc2cc(NS(=O)(=O)c3cn(C)cn3)ccc2O[C@H]1CN(C)C`, the cytotoxicity call was “inactive”.

As for `C[C@@H]1CCCCO[C@H](CN(C)C(=O)NC2CCCCC2)[C@H](C)CN([C@@H](C)CO)C(=O)c2cc(NC(=O)c3ccccc3)ccc2O1`, the cytotoxicity call is “inactive”.

In the case of `C[C@@H]1CCCCO[C@@H](CN(C)S(=O)(=O)c2cccs2)[C@@H](C)CN([C@H](C)CO)C(=O)c2cc(NC(=O)c3ccccc3)ccc2O1`, the cytotoxicity call is “inactive”.

On to `C[C@@H]1CN([C@H](C)CO)C(=O)c2cc(NC(=O)CCC(F)(F)F)ccc2O[C@@H](C)CCCCO[C@@H]1CN(C)Cc1ccc(C(=O)O)cc1`, for which the cytotoxicity call was “inactive”.

On to `CN1CCN(C(=O)C[C@H]2CC[C@H](NC(=O)Cc3ccccn3)[C@H](CO)O2)CC1`, for which the cytotoxicity call is “inactive”.

Turning to `C[C@H]1CN([C@@H](C)CO)C(=O)c2cc(NC(=O)Nc3ccc(C(F)(F)F)cc3)ccc2O[C@H]1CN(C)S(=O)(=O)c1ccc(Cl)cc1`, the cytotoxicity call is “inactive”.

As for `C[C@@H]1CN([C@H](C)CO)C(=O)c2cc(NS(C)(=O)=O)ccc2O[C@H]1CN(C)Cc1ccc(C(F)(F)F)cc1`, the cytotoxicity call was “inactive”.

In the case of `O=C(C[C@H]1C=C[C@H](NC(=O)Cc2ccccn2)[C@@H](CO)O1)NCCc1ccncc1`, the cytotoxicity call was “inactive”.

Regarding `CC(C)(C)[S@](=O)N1Cc2cc(C(=O)N[C@@H]3CCN(Cc4ccccc4)C3)nc(-c3cccc(-c4ccncc4)c3)c2[C@@H]1CCO`, the cytotoxicity call is “inactive”.

`C[C@H]1CCCCO[C@H](CN(C)C(=O)Cc2ccccc2)[C@@H](C)CN([C@@H](C)CO)C(=O)c2cc(NC(=O)C3CCCCC3)ccc2O1`: the cytotoxicity call was “inactive”.

On to `Cc1ccc(S(=O)(=O)N(C)C[C@H]2OCCCC[C@H](C)Oc3ccc(NC(=O)Nc4c(C)noc4C)cc3C(=O)N([C@@H](C)CO)C[C@@H]2C)cc1`, for which the cytotoxicity call was “inactive”.
